This note sets out measurements from PubChem BioAssay (Tox21).

Records with an inconclusive call do not appear. Activity calls are given as the source filed them. The call rests on the fitted dose curve; in most records, active means well fitted cell-killing curve with a large enough effect in the repeat runs; inconclusive means weak or mixed curves, or effect the other way; inactive means flat fitted curve, though single readings scatter.

This assay is described as follows: qHTS assay to identify small molecule antagonists of the androgen receptor (AR) signaling pathway using the MDA cell line in the presence of 0.5 nM R1881 - cell viability counter screen (AID 1259242). Further: nearly all actives have a fitted effect of over 45% in size. Particulars: MDA-kb2 viability, CellTiter-Fluor protease fluorescence, 16 h; series mostly up to 92.4 µM. An excerpt:
U.S. Tox21 Program National Center for Advancing Translational Sciences [NCATS] NIH Chemical Genomics Center [NCGC] U.S. Environmental Protection Agency [EPA] National Institutes of Environmental Health Sciences [NIEHS] National Toxicology Program [NTP] U.S. Food and Drug Administration [FDA] Tox21 Assay Overview: Androgen receptor (AR) is an important member of the nuclear receptor family. Its signaling plays a critical role in AR-dependent prostate cancer and other androgen related diseases. Considerable attention has been given in the past decades to develop methods to study and screen for the environmental chemicals that have the potential to interfere with metabolic homeostasis, reproduction, developmental and behavioral functions. Therefore AR binding assay for screening androgen antagonists can be used to identify potential endocrine disruptors. MDA-kb2 cells (from ATCC, deposited by Wilson et al.) were used to screen for AR inhibitors against Tox21 compound libraries. These cells are human breast carcinoma cells that were stably transfected with a luciferase reporter gene under control of the MMTV promoter that contains response elements for both androgen receptor (AR) and glucocorticoid receptor (GR). The current screening for identification of AR inhibitors against Tox21 libraries used lower concentration of (0.5 nM) R1881 as a stimulator. The cytotoxicity of the Tox21 compound libraries against MDA-kb2 cell line was tested by measuring live-cell protease activity using CellTiter-Fluor assay in the same wells.
Tox21 Assay Protocol Summary: MDA-kb2 cells (cells cultured without CO2) were dispensed at 3,000 cells/well in 4 uL of culture medium into white wall/solid-bottom 1536-well plates (Corning Life Sciences, Corning, NY) using a Multidrop Combi (ThermoFisher Scientific, Waltham, MA) dispenser. After the assay plates were incubated at a 37C and 0% CO2 for 5 hr, 23 nL of compounds dissolved in DMSO, positive controls or DMSO only was transferred to the assay plate by a Pintool station (Kalypsys, San Diego, CA). The transfer of compounds was followed by the addition of 1 uL of 0.5 nM (final concentration) agonist (R1881)/culture medium using a Flying Reagent Dispenser (FRD, Aurora Discovery, San Diego, CA). The plates were incubated at 37C and 0% CO2 for 16 hr. For cytotoxicity assay, 1 uL of CellTiter-Fluor reagent (Promega Corporation, Madison, WI) was added to each well using the FRD and after 30 min incubation at 37C and 0% CO2, The fluorescence intensity was measured using ViewLux plate reader (PerkinElmer, Shelton, CT).
(In general: In qHTS, concentration-response curves come from the screen itself.)
With `O=c1[nH]c2ccccc2c(=O)o1`, the result was inactive.
As for `Oc1ccccc1Cl`, the outcome was inactive.
Next, `[N-]=[N+]=[N-]`: “inactive”; `CN=C=S`: “inactive”.
The value for `CN(C)CCO` was “inactive”; that for `CNC(=O)Oc1ccccc1OC(C)C` was “inactive”; that for `ClCCBr` was “inactive”.
Next, `CCCC1COC(Cn2cncn2)(c2ccc(Cl)cc2Cl)O1` (stereo not given): “inactive”; `Nc1ccc(Br)cc1`: “inactive”.
Consider `Clc1cccc(Cl)c1Cl`, for which the outcome was inactive.
Consider `CC(C)C1(C)N=C(c2nc3ccccc3cc2C(=O)O)NC1=O` (stereo not given), for which the outcome was inactive.
On to `CC(C)C#N`, for which the outcome was inactive.
As for `O=NN1CCCC1`, the outcome was inactive.
The value for `Cc1[nH]c(=O)n(C(C)(C)C)c(=O)c1Cl` was “inactive”; that for `O=[N+]([O-])c1ccccc1` was “inactive”.
Next, `[O-][Cl+2]([O-])O`: “inactive”.
Next, `Clc1ccc(Cl)cc1`: “inactive”; `Cc1cc(Cl)ccc1O`: “inactive”.
Take `Nc1c(Cl)c(Cl)nc(C(=O)O)c1Cl`: the outcome was inactive.
Next, `CCCCCCCCCCCC#N`: “inactive”.
On to `ClCc1cccnc1`, for which the outcome was inactive.
Next, `CCN(CC)CCO`: “inactive”.
As to `OC(O)C(Cl)(Cl)Cl`, the outcome was inactive.
Next, `COC(=O)NC(=S)Nc1ccccc1NC(=S)NC(=O)OC`: “inactive”; `C1CN2CCN1CC2`: “inactive”.
Next, `CCC(C)(CC)c1cc(NC(=O)c2c(OC)cccc2OC)on1`: “inactive”; `C1CC2OC2CC1C1CO1` (stereo not given): “inactive”.
For `NCC(O)c1ccc(O)cc1` (stereo not given), the outcome was inactive.
Consider `OCCN(CCO)CCO`, for which the outcome was inactive.
For `CCC[CH2][Sn]([Cl])([Cl])[Cl]`, the result was inactive.
As for `Clc1ccccc1Cl`, the outcome was inactive.
For the molecule `COC(=O)c1ccccc1C(=O)OC`, the outcome was inactive.
With `CN(C)[C@@H]1C(=O)C(C(N)=O)=C(O)[C@@]2(O)C(=O)C3=C(O)c4c(O)cccc4[C@@](C)(O)[C@H]3C[C@@H]12`, the outcome was inactive.
Next, `O=C(O)c1ccccn1`: “inactive”.
The value for `Cc1ccc([N+](=O)[O-])cc1C` was “inactive”; that for `CCN(CC)c1ccccc1` was “inactive”; that for `O=c1n(Cl)c(=O)n(Cl)c(=O)n1Cl` was “inactive”.
With `CCCCCCCCCl`, the outcome was inactive.
On to `Nc1ccccc1C(=O)O`, for which the outcome was inactive.
The value for `COC(=O)c1ccccc1N` was “inactive”.
